# PubChem BioAssay
# Active and inactive are the calls of the source.
# Key:
# [1] = test system: Plasmodium falciparum Sir2 (PF13_0152, Sir2A); experiment: Plasmodium falciparum Sir2A binding compounds – biochemical, small-molecule microarray, 635 nm fluorescence, primary screen (AID 1098); details: fluorescence 635 nm, higher = more signal;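 further: score merges spot fluorescence intensity with its signal-to-noise ratio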
# [2] = probe aDKK1 binding to arrayed compounds – biochemical, biotinylated probe, 635/667 nm fluorescence, primary screen (AID 1099); details: small-molecule microarray, higher = more signal;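 further: score merges 667nm spot fluorescence with signal to noise across triplicate slides; reference of the scale not given here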
# [3] = probe aCHRDL2 binding to arrayed compounds – biochemical, biotinylated probe, 635/667 nm fluorescence, primary screen (AID 1100); details: small-molecule microarray, higher = more signal
# [4] = change in splice reporter luminescence, either direction, cell-based, HEK293, spliceosome inhibition project, primary screen (AID 1101); details: HEK293 splicing luciferase reporter, 24 h, higher = more signal, called active from +8 up or from −8 down;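 further: HEK293 cells carrying a splicing-competent luciferase reporter gene; test concentration not given here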
# [5] = biological target: Fibroblast growth factor 10 (Homo sapiens) (UniProt O15520); experiment: compounds binding fibroblast growth factor 10 – biochemical, small-molecule microarray, 635 nm fluorescence, primary screen (AID 1102); details: FGF10 binding, fluorescence 635 nm, higher = more signal
# Fibroblast growth factor 10 (Homo sapiens), sequence (O15520 whole entry, looked up): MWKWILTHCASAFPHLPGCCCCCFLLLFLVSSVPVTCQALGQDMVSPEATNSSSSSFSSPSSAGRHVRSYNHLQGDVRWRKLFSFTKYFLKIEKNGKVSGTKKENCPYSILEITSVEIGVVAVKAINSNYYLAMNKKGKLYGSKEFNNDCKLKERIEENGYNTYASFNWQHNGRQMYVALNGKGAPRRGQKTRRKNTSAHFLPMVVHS
# [6] = test system: glycogen synthase kinase-3 (GSK3A per assay name; protocol says GSK3B); experiment: compounds binding glycogen synthase kinase-3 – biochemical, small-molecule microarray, 635 nm fluorescence, GSK3A, primary screen (AID 1103); details: fluorescence 635 nm, higher = more signal; further: the record names both GSK3A and GSK3B
# [7] = biological target: Epidermal growth factor receptor (Homo sapiens) (UniProt P00533); experiment: compounds binding epidermal growth factor receptor – biochemical, small-molecule microarray, 635 nm fluorescence, primary screen (AID 1104); details: EGFR binding, higher = more signal;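 further: score merges 667 nm emission intensity with spot signal to noise over triplicate slides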
# Epidermal growth factor receptor (Homo sapiens), sequence (P00533 whole entry, looked up): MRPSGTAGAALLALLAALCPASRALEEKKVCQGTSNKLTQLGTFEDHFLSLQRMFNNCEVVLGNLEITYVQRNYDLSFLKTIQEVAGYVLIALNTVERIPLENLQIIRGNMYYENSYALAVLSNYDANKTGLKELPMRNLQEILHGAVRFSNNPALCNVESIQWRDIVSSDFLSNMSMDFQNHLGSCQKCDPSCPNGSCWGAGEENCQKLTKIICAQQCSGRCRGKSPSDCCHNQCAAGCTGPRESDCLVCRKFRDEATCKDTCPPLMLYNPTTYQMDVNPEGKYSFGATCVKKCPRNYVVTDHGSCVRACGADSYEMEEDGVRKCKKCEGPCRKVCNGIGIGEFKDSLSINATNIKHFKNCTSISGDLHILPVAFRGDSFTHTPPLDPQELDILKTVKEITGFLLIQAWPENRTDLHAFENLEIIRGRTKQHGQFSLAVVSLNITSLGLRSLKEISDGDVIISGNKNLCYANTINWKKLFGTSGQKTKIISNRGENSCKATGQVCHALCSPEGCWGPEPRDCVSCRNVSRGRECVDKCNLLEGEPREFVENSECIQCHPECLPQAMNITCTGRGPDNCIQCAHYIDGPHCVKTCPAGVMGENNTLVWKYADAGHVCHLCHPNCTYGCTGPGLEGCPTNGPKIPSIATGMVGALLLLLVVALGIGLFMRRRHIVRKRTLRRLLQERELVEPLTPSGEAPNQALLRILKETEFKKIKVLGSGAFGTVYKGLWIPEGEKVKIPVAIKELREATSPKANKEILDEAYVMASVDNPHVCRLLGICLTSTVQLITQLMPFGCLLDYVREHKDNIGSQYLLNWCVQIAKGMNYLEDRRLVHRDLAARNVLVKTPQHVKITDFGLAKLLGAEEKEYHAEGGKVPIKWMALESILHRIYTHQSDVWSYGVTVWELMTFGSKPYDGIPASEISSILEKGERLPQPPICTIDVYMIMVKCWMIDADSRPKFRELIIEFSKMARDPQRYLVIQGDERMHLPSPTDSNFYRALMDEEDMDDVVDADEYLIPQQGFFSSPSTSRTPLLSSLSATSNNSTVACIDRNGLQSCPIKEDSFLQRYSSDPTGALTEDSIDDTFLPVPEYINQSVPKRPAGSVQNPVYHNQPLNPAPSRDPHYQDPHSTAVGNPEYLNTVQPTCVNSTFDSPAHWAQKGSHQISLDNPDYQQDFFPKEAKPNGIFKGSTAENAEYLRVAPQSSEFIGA
# [8] = biological target: Follistatin-related protein 3 (Homo sapiens) (UniProt O95633); experiment: compounds binding follistatin-related protein 3 – biochemical, small-molecule microarray, 635 nm fluorescence, primary screen (AID 1105); details: FSTL3 binding, higher = more signal;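 further: score merges emission near 667 nm and signal to noise per printed spot across three slides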
# Follistatin-related protein 3 (Homo sapiens), sequence (O95633 whole entry, looked up): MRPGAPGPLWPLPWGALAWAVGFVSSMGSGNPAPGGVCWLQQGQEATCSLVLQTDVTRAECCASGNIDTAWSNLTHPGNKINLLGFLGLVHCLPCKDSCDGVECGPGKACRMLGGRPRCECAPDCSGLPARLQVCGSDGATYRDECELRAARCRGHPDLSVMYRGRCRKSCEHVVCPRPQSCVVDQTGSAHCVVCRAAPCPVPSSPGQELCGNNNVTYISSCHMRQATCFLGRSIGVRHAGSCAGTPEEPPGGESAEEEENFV
# [9] = biological target: Dickkopf-related protein 1 (Homo sapiens) (UniProt O94907); experiment: small molecules binding DKK1 protein – biochemical, small-molecule microarray, 635 nm fluorescence scan, primary screen (AID 1106); details: higher = more signal;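 further: score merges emission near 667 nm with signal to noise over three replicate slides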
# Dickkopf-related protein 1 (Homo sapiens), sequence (O94907 whole entry, looked up): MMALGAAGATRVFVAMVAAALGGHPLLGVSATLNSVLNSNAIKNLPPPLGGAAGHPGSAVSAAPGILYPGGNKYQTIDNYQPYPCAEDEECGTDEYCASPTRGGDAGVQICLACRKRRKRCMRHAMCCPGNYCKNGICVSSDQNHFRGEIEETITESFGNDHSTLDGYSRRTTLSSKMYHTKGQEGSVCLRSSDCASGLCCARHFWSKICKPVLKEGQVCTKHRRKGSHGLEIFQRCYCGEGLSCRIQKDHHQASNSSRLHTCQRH
# [10] = test system: Inhibin beta A chain (activin A); experiment: small molecules binding activin A – biochemical, small-molecule microarray, 635 nm fluorescence scan, primary screen (AID 1107); details: INHBA, higher = more signal;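 further: mouse activin A protein probed at 4.33 µg/mL on printed slides; score merges bound-protein fluorescence near 667 nm with spot signal-to-noise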
SMILES,composite z-score [1],composite z-score [2],composite z-score [3],z-score [4],composite z-score [5],composite z-score [6],composite z-score [7],composite z-score [8],composite z-score [9],composite z-score [10]
O=C1[C@H]2[C@H]3[C@H](O)[C@H](O)CC(=NOC[C@@H](O)COCc4ccco4)[C@@H]3CC[C@H]2C(=O)N1c1cccc(Oc2ccccc2)c1,-0.042,-0.334,-0.885,-0.33 (inactive),-0.25,-0.91,-0.094,-0.213,0.461,0.831
CCOC(=O)[C@H](CC(C)C)NC(=O)CCC1CC(OC(=O)NCc2ccc3c(c2)OCO3)CC2(CCCC(COC(=O)NCCc3ccc(Cl)cc3)O2)O1 (stereo not given in full),0.193,-0.0218,-0.514,0.0274 (inactive),0.525,0.293,0.199,0.829,0.96,0.101
CC(C)=NO[C@@H](C)c1cn([C@H](CO)Cc2ccccc2)nn1,0.8,0.0454,-0.832,-0.937 (inactive),0.393,0.523,0.303,0.345,0.27,0.111
CC(C)[C@H](NC(=O)OC(C)(C)C)[C@@H](O)CC(=O)C(C)(C)C,0.447,-0.268,-0.428,-0.275 (inactive),0.159,-0.191,0.327,0.29,0.513,-0.0828
CO[C@H]1COC(=O)CCC[C@H](C)[C@@H](OC)COC(=O)CC=C[C@@H]1C,0.981,-0.26,-0.811,-1.05 (inactive),0.267,0.278,0.711,0.319,0.846,0.691
COC(=O)[C@H](CCSC)NC(=O)CC=C[C@@H](C)CO,-0.0481,-0.34,-1.47,-0.0982 (inactive),1.26,1.28,1.53,1.46,1.97,-1.91
CC(C)=CCCC(C)=CCON=C1C[C@@H](O)[C@@H](O)[C@@H]2[C@@H]3C(=O)N(C4CCCCC4)C(=O)[C@@H]3CC[C@H]12,0.475,-0.107,-0.304,-0.693 (inactive),0.785,0.701,0.513,1.11,0.873,0.644
C=CC[C@@H]1C=C[C@H](ON=C[C@@H](NS(=O)(=O)c2ccc(C)cc2)[C@H](C)C=CCC(=O)OC)[C@@H](CO)O1,0.296,-0.353,-0.642,0.463 (inactive),0.0083,-0.0166,0.516,0.566,0.619,1.15
CC(CCN1CCCc2nc(C)c(C)cc21)=NO[C@H](C)c1cn([C@H](CO)Cc2ccccc2)nn1,0.721,-0.319,-0.395,0.407 (inactive),0.59,0.605,0.596,0.761,0.935,1.11
C=CCOCC1CN2[C@@H](CC[C@@H](C)[C@@H]2c2ccc(Br)cc2)C(=O)O1 (stereo not given in full),-0.316,-0.182,-0.165,0.597 (inactive),-0.342,-0.255,-0.014,-0.293,0.0635,0.757
COc1ccc(OC[C@H]2CN3[C@@H](CC[C@@H](C)[C@@H]3c3ccc(Br)cc3)C(=O)O2)cc1,0.233,-0.278,-0.345,-0.319 (inactive),0.0848,0.16,0.204,0.142,0.344,0.607
CON=C(C)CCC(=O)OC[C@H]1O[C@H](C#Cc2ccccc2)C=C[C@@H]1Oc1ccc(C)cc1,0.699,0.0281,-0.22,0.825 (inactive),0.19,-0.252,0.252,0.407,0.572,0.719
CC(CCN1CCc2nc(-c3ccccc3)c(-c3ccccc3)cc2C1)=NOC(C)CN1CCCc2nc(C)c(C)cc21 (stereo not given),0.934,0.196,-0.218,1.12 (inactive),0.942,1.02,0.603,1.02,0.732,0.858
Cc1ccc(C(C)C)n1C(=O)OC(C)(C)C,-0.0286,-0.271,-0.611,-1.45 (inactive),0.789,0.61,0.55,0.807,0.768,-0.124
COC(=O)[C@H](C)NC(=O)CCC1CC(OC(=O)NCc2ccc3c(c2)OCO3)CC2(CCCC(COC(=O)NCc3ccccc3)O2)O1 (stereo not given in full),0.343,-0.172,-0.612,-0.66 (inactive),0.894,0.821,0.293,0.832,0.893,-0.0611
CC(=O)OC[C@H]1O[C@H](CC=NO[C@@H](C)c2cn([C@H](CO)Cc3ccccc3)nn2)C=C[C@@H]1OC(C)=O,0.775,0.101,-0.624,-1.54 (inactive),1.07,0.517,0.387,1.06,1.05,-0.383
O=C(NCCC[N+]1=CC=NC1c1ccccc1)N1CCCc2nc(-c3ccc(Br)cc3)ccc21 (stereo not given),1.02,-0.128,-0.346,-0.106 (inactive),0.0448,0.212,0.221,-0.0767,0.42,0.435
O=C1[C@H]2[C@H]3[C@H](O)[C@H](O)CC(=NO[C@@H]4O[C@H](CO)[C@@H](O)[C@H](O)[C@H]4O)[C@@H]3CC[C@H]2C(=O)N1C[C@@H]1CCCO1,0.355,-0.29,-0.565,-1.45 (inactive),0.784,0.839,0.448,0.738,0.35,-0.808
COC(=O)[C@H](C)NC(=O)CCC1CC(OC(=O)NCc2cccc3ccccc23)CC2(CCCC(COC(=O)NCCCN3CCCC3=O)O2)O1 (stereo not given in full),0.666,-0.102,-0.279,-0.915 (inactive),0.92,1.17,0.929,0.91,0.77,-0.503
CCOC(=O)CCN1C(=O)[C@H]2[C@H]3[C@H](O)[C@H](O)CC(=NO[C@@H]4O[C@H](CO)[C@@H](O)[C@H](O)[C@H]4O)[C@H]3CC[C@H]2C1=O,0.29,0.198,-0.141,-0.265 (inactive),0.655,0.822,0.563,0.231,0.315,0.401
C#CCCCON=C1C[C@@H](O)[C@@H](O)[C@@H]2[C@@H]3C(=O)N(C4CCCCC4)C(=O)[C@@H]3CC[C@@H]12,0.369,0.0266,-0.287,0.466 (inactive),0.743,-0.0432,0.336,0.556,0.692,0.265
CC(CCC(=O)OC[C@H]1O[C@H](C#Cc2ccccc2)C=C[C@@H]1Oc1ccc(C)cc1)=NO[C@@H](C)c1cc(-c2c(C)cc(C)cc2C)no1,0.199,-0.293,-0.0256,0.0536 (inactive),-1.43,-1.48,-0.983,-1.27,-0.465,0.486
CO[C@H]1COC(=O)CC=C[C@H](C)[C@H](OC)COC(=O)[C@@H](C)NC(=O)CC=C[C@@H]1C,1.65,-0.407,-1.19,-0.59 (inactive),0.777,0.507,0.383,1.36,1.56,1.64
CCOC(=O)[C@H](CC(C)C)NC(=O)CCC1CC(OC(=O)NCCc2ccc(F)cc2)CC2(CCCC(COC(=O)NCc3cccc(C(F)(F)F)c3)O2)O1 (stereo not given in full),0.581,-0.211,-0.51,0.478 (inactive),1.39,0.733,0.29,0.814,0.532,-0.257
CCN1C(=O)[C@H]2[C@H]3[C@H](O)[C@H](O)CC(=NOCC=C(C)CCC=C(C)C)[C@@H]3CC[C@H]2C1=O,0.882,-0.214,-0.717,0.486 (inactive),1.21,0.938,1.53,0.972,1.16,1.18
Cc1cc2c(nc1C)CCCCN2CC(O)CN1CCCc2nc(-c3ccc(Br)cc3)ccc21 (stereo not given),0.704,-0.0514,-0.332,0.0168 (inactive),0.874,0.62,0.597,1.21,0.446,0.481
CC(C)CON=C1C[C@@H](O)[C@@H](O)[C@@H]2[C@@H]3C(=O)N(c4ccc(F)cc4F)C(=O)[C@@H]3CC[C@@H]12,0.622,-0.153,-0.462,-0.817 (inactive),0.585,0.598,0.321,0.598,0.289,-0.287
